# Legend:
# Assay in all cases: DAPPL (digital affinity profiling via proximity ligation, sequencing); 10 mM Tris-HCl pH 7.5, 50 mM NaCl, 1 mM DTT, 4% glycerol, room temperature, 30 min; GST-TFs on glutathione beads, 16-mer random dsDNA library, 0.1% formaldehyde crosslink after washing; high values mean tight binding
# Details in all cases: protein: recombinant; tags: N-terminal GST; dsDNA, one strand shown
# GABPA = target: T1, GABPA (Homo sapiens, UniProt Q06546 1-454)
# T1 sequence: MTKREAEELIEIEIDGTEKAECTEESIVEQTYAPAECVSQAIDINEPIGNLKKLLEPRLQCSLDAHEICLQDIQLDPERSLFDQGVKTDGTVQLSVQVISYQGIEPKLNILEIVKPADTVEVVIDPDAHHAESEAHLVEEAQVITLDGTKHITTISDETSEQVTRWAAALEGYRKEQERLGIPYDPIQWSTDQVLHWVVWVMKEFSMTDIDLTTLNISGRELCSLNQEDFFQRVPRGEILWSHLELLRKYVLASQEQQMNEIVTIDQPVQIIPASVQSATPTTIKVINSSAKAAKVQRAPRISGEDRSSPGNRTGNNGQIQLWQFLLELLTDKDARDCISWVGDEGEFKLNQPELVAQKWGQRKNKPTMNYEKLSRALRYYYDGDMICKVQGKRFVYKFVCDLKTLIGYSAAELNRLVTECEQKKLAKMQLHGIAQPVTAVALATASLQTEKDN
# How it was run: (§1)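 Human transcription factors fused to GST were expressed in yeast, captured on glutathione beads, given DNA barcodes and pooled with a GST-only negative control. Pools were incubated with 200 nmole of a 16-mer random double-stranded DNA library in Tris/NaCl/DTT/glycerol buffer at room temperature for 30 min. They were then washed, crosslinked with 0.1% formaldehyde, proximity-ligated (BsaI/T4 ligase, 1 h, 37 °C), PCR-amplified and sequenced on an Illumina NextSeq500. Binding signal is each 6-mer's read frequency for a factor divided by its frequency for the GST control.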
# ELF1 = ELF1 (Homo sapiens, UniProt P32519 1-619)
# How it was run: as §1
# SPIC = target: T2, SPIC (Homo sapiens, UniProt Q8N5J4 1-248)
# T2 sequence: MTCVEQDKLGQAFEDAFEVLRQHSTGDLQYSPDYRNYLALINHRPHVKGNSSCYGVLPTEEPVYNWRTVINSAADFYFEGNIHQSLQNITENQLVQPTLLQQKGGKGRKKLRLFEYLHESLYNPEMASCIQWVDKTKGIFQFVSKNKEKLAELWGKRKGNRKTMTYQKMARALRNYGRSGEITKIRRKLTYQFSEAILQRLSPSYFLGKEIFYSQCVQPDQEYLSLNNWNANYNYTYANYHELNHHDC
# How it was run: as §1
# ELK4 = target: T3, ELK4 (Homo sapiens, UniProt P28324-2 1-405)
# T3 sequence: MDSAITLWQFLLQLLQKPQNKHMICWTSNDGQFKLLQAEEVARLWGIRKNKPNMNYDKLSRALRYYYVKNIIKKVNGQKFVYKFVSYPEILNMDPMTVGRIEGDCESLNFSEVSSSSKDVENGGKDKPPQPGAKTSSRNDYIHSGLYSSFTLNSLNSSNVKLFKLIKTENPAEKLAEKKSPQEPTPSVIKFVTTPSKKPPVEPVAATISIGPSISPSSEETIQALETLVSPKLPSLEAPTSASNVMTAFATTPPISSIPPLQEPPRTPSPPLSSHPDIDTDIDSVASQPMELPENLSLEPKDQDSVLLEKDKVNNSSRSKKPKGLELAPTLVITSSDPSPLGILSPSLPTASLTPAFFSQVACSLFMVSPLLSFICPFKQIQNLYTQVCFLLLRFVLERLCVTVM
# How it was run: as §1
# ETV7 = target: T4, ETV7 (Homo sapiens, UniProt Q9Y603 1-341)
# T4 sequence: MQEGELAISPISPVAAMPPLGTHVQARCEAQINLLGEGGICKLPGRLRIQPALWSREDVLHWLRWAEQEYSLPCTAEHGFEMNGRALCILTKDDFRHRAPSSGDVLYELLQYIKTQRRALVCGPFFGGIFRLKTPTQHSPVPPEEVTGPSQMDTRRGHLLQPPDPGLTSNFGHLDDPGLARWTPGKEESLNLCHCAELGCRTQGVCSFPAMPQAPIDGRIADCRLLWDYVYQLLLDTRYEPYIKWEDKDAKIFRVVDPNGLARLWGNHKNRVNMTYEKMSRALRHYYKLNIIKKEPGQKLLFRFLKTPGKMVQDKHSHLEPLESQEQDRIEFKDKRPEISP
# How it was run: as §1
# ETV3 = target: T5, ETV3 (Homo sapiens, UniProt P41162-2 1-143)
# T5 sequence: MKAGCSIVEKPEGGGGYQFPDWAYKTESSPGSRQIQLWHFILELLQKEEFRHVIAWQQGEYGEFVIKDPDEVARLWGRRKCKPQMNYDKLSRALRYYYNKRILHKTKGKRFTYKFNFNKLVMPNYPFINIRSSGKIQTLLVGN
# How it was run: as §1
# ETV6 = ETV6 (Homo sapiens, UniProt P41212 1-452)
# How it was run: as §1
# ELK1 = target: T6, ELK1 (Homo sapiens, UniProt P19419 1-428)
# T6 sequence: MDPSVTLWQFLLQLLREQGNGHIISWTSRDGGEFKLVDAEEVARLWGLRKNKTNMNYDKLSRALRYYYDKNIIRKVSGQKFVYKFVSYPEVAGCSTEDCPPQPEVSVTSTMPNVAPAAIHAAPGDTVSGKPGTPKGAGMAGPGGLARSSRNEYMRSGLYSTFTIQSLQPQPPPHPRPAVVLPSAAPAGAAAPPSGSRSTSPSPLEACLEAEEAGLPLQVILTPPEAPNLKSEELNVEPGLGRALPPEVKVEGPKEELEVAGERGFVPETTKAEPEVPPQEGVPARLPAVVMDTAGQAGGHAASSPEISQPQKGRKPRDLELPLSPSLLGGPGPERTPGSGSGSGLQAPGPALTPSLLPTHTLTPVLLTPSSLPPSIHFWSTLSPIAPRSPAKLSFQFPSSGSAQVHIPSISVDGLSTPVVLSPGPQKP
# How it was run: as §1
# EHF = target: T7, EHF (Homo sapiens, UniProt Q9NZC4 1-300)
# T7 sequence: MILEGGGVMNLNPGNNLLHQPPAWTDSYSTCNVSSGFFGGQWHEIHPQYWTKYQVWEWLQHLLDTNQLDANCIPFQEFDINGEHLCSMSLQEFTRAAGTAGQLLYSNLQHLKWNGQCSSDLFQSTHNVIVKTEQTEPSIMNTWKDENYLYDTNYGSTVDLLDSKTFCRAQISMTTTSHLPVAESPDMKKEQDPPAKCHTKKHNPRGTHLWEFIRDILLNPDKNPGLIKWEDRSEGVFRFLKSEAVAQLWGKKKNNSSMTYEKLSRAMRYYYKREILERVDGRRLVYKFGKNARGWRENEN
# How it was run: as §1
# ERF = target: T8, ERF (Homo sapiens, UniProt P50548 1-548)
# T8 sequence: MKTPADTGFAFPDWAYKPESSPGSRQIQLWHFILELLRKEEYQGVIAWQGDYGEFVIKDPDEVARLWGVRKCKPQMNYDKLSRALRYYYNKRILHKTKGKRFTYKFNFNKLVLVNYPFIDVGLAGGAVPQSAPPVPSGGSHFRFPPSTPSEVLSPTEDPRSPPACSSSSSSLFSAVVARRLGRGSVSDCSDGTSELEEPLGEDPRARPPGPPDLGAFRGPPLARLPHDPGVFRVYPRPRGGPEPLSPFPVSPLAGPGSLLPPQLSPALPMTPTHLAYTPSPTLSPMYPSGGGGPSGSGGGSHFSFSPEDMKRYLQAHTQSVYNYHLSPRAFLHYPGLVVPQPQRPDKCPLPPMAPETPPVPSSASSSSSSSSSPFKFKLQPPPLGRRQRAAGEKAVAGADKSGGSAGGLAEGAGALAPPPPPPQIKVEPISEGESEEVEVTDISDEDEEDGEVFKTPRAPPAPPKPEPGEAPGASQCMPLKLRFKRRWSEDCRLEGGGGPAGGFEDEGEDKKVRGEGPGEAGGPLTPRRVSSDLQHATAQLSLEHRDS
# How it was run: as §1
# ETV2 = target: T9, ETV2 (Homo sapiens, UniProt O00321 1-342)
# T9 sequence: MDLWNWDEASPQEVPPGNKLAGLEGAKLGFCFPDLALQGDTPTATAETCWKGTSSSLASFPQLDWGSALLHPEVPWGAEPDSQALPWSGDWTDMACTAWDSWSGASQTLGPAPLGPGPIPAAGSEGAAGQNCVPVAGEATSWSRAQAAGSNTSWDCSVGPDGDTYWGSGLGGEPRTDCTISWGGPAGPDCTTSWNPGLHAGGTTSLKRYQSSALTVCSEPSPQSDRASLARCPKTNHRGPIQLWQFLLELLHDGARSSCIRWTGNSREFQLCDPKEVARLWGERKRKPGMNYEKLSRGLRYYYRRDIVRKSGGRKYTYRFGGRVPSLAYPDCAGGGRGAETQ
# How it was run: as §1
# ELF3 = target: T10, ELF3 (Homo sapiens, UniProt P78545 1-371)
# T10 sequence: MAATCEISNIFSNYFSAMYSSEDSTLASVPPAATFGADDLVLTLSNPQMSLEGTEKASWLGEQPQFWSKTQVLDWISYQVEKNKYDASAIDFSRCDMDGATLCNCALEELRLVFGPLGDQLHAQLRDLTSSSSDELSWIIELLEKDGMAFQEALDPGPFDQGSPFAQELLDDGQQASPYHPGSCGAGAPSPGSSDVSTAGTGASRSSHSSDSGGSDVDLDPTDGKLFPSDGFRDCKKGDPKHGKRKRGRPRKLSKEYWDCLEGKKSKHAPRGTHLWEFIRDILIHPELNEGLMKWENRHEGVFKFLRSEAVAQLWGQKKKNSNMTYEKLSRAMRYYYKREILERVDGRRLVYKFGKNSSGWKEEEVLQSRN
# How it was run: as §1
# ETV1 = ETV1 (Homo sapiens, UniProt P50549 1-477)
# How it was run: as §1
# ETV6, sequence (P41212 whole entry): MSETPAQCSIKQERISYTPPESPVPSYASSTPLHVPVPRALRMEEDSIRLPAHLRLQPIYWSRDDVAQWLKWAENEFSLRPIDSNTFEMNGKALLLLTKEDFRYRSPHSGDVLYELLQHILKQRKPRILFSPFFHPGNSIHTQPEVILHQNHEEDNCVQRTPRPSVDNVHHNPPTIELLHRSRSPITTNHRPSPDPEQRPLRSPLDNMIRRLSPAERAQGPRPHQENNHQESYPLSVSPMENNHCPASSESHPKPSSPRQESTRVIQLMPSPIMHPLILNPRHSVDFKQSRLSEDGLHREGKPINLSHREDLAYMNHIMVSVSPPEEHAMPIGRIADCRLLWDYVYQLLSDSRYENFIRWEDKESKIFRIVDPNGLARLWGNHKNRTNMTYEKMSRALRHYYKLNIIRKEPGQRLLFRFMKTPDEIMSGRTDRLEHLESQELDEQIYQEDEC
# ELF1, sequence (P32519 whole entry): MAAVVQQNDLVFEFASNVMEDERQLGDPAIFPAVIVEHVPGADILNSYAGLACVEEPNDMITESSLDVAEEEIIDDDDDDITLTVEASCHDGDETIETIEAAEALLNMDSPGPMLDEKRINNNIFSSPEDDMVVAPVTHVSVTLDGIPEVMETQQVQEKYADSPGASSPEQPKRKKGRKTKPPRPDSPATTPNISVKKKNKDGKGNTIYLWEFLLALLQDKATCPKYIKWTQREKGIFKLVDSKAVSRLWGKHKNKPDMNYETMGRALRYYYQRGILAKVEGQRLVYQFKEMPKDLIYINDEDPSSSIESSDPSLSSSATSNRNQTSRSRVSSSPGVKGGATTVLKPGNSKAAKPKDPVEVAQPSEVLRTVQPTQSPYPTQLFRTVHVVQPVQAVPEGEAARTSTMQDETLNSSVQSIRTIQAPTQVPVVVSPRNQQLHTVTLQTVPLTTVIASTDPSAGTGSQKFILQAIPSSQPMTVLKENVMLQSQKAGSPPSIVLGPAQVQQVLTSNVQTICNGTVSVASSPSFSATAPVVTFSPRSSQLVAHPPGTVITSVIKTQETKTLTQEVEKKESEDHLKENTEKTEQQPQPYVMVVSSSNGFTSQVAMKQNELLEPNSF
# ETV1, sequence (P50549 whole entry): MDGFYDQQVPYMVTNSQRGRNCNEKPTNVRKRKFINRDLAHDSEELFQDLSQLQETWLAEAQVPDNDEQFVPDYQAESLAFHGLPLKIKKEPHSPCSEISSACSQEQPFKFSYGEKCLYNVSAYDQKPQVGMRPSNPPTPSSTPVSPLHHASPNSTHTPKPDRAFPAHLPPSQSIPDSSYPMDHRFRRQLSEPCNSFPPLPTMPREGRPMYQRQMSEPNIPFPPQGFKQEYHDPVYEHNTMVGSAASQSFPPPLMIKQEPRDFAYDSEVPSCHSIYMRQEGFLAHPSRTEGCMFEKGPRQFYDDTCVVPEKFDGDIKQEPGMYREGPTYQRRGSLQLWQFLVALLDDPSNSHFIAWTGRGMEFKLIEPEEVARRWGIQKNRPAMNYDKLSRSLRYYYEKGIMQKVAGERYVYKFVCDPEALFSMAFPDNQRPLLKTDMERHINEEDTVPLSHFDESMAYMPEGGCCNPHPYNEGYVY
sequence,measurement,setting,value
CGACGG,binding signal,GABPA,"1.09 fold enrichment (6-mer frequency, TF over GST control)"
same,binding signal,ELF1,"1.01 fold enrichment (6-mer frequency, TF over GST control)"
same,binding signal,SPIC,"1.15 fold enrichment (6-mer frequency, TF over GST control)"
same,binding signal,ELK4,"1.02 fold enrichment (6-mer frequency, TF over GST control)"
same,binding signal,ETV7,"1.13 fold enrichment (6-mer frequency, TF over GST control)"
same,binding signal,ETV3,"1.05 fold enrichment (6-mer frequency, TF over GST control)"
same,binding signal,ETV6,"1.03 fold enrichment (6-mer frequency, TF over GST control)"
TGAAGC,binding signal,ELK1,"1.05 fold enrichment (6-mer frequency, TF over GST control)"
same,binding signal,EHF,"1.04 fold enrichment (6-mer frequency, TF over GST control)"
same,binding signal,ELK4,"1.04 fold enrichment (6-mer frequency, TF over GST control)"
same,binding signal,ERF,"1.07 fold enrichment (6-mer frequency, TF over GST control)"
same,binding signal,ETV3,"1 fold enrichment (6-mer frequency, TF over GST control)"
same,binding signal,ETV6,"1.01 fold enrichment (6-mer frequency, TF over GST control)"
CATAGC,binding signal,GABPA,"1.02 fold enrichment (6-mer frequency, TF over GST control)"
same,binding signal,ELF1,"1.02 fold enrichment (6-mer frequency, TF over GST control)"
same,binding signal,EHF,"1.01 fold enrichment (6-mer frequency, TF over GST control)"
same,binding signal,ETV2,"1.06 fold enrichment (6-mer frequency, TF over GST control)"
same,binding signal,ELF3,"1.1 fold enrichment (6-mer frequency, TF over GST control)"
same,binding signal,ETV1,"1.02 fold enrichment (6-mer frequency, TF over GST control)"
same,binding signal,ERF,"1.07 fold enrichment (6-mer frequency, TF over GST control)"
same,binding signal,ETV6,"1.02 fold enrichment (6-mer frequency, TF over GST control)"

# From article PMC7862700, “An all-to-all approach to the identification of sequence-specific readers for epigenetic DNA modifications on cytosine”
